Rows were chosen to be rich in hits. Some 12% of all compounds tested hit in one or more screens of this group.
Shiga toxin inh – blocks Shiga toxin action in Vero cells; inhibition, % at 38.7 µM; hit rate 9.2% among 290,000; Vero cells, Shiga toxin protein synthesis inhibition reporter; AID 2315; in the data active = inhibition mostly above about 28%, no sharp cut-off; inactive = mostly below about 43%; note: 0% is about no effect
Cycloheximide cs – counter-screen for Shiga toxin inhibitors: cycloheximide protein synthesis inhibition; cell reporter, cycloheximide protein synthesis inhibition counterscreen; max response, %; hit rate 12% among 300,000; AID 2314; in the data active = max response mostly above about 13%, no sharp cut-off; inactive = mostly below about 14%; note: read at 38.3 µM for the half of the compounds with a filed dose; 0% is about no effect
FMDV antiviral – foot and mouth disease virus antiviral activity; AID 1159524; hit rate 1.2% among 410,000; Potency, µM (titrated, usually from 57.9 µM), for the others: at the highest dose activity change, negative = inhibition, most hits filed as inhibitors; FMDV antiviral cell-based qHTS; calls by dose curve; tested in HEK293T cells; note: read-out not given here; potency is the fitted concentration of half-maximal effect; % is set by controls: 0 for no effect and ±100 for the full control effect; nearly all actives have a fitted effect of over 45% in size
Sm TGR block – blocks Schistosoma mansoni thioredoxin glutathione reductase; Q962Y6; purified TGR, DTNB reduction, TNB absorbance 405 nm; Potency, µM (series often up to 114 µM), for inactives: at the top dose activity change, negative = inhibition, usual class: inhibitors; hit rate 3% among 360,000; AID 485364; active = well fitted inhibition curve with a large enough effect; inconclusive = small, poorly fitted or top-dose-only effect; inactive = no such curve, though single readings can be large or run the other way; note: potency is the fitted concentration of half-maximal effect; % is set by controls: 0 for no effect and ±100 for the full control effect; nearly all actives have a fitted effect of over 60% in size
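TGR 20 nM + NADPH 100 uM (dispensed conc.), cpd preinc 15 min RT; start with NADPH (500 uM addition) then DTNB (15 mM addition). Kinetic TNB absorbance, 405 nm filter. Four-parameter Hill fit across titration.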
* = called active by the depositor; ? = inconclusive; · = not tested or not shown; + = active, no number.

SMILES	Shiga toxin inh	Cycloheximide cs	FMDV antiviral	Sm TGR block
CC(C)Oc1cccc(C(=O)Nc2ccc(N3CCN(C)CC3)cc2)c1	·	26*	56%	40µM*
O=C(COC(=O)c1ccc2ncsc2c1)Nc1cccc(Cl)c1	·	·	0%	1%
O=C(CSc1ncnc2c1cnn2-c1ccccc1Cl)N1CCN(C(=O)c2ccco2)CC1	-9	-6	35µM*	1%
COc1ccc(S(=O)(=O)NCC(c2ccco2)S(=O)(=O)c2cccs2)cc1F (stereo not given)	·	·	58%	0.1µM*
Cc1ccc(C(=O)NC(=S)Nc2ccc(S(=O)(=O)N3CCN(C)CC3)cc2)cc1	18	26*	-4%	28µM*
Cc1cc(C(=O)N/N=C/c2ccc[nH]2)no1	45	20	12%	-9%
COC(=O)c1ccccc1N/C=C/C(=O)c1ccc(Br)cc1	27*	43*	19%	-10%
Cc1ccc(SCc2nc(-c3ccccc3)no2)cc1	12	28*	-2%	7%
O=C(Cn1cc(S(=O)(=O)Cc2cccc(Cl)c2)c2ccccc21)NCc1ccccc1Cl	·	·	-11%	1%
O=C(NCc1ccco1)c1ccc(S(=O)(=O)N2CCCCC2)cc1	-2	-2	-2%	12%
O=C(c1ccccc1C(=O)N1CCN(c2ccccc2)CC1)N1CCN(c2ccccc2)CC1	-2	1	-23%	8%
CC(C)(C)OC(=O)NS(=O)(=O)NCc1ccco1	12	6	·	·
COc1ccccc1CNc1ccc(N2CCCCC2)cc1	45	24	·	10µM*
COc1ccc(OCc2cc(C(=O)N3CCCC(O)C3)no2)c2ccccc12 (stereo not given)	122*	55*	16%	?
O=C(Cc1nc2ccccc2s1)c1ccc(O)cc1O	65*	41*	·	?
N#Cc1cc2cc3c(cc2nc1SCC(=O)N1CCOCC1)OCCO3	74*	52*	?	-3%
C/C(=N\NC(=O)c1ccc(Cl)cc1)c1ccc(Br)s1	90*	29*	52%	13%
COc1ccccc1NC(=O)CN(c1cc(C)cc(C)c1)S(=O)(=O)c1c(C)[nH]c(=O)[nH]c1=O	·	·	-15%	1%
O=C(NCCc1nnc2ccccn12)c1cccs1	51*	36*	59%	-3%
O=C(Nc1nc2ccccc2s1)c1ccc(Cl)s1	86*	32*	6%	-7%
Cc1cccc(N2CCN(C(=O)c3sc4nc5n(c(=O)c4c3C)CCC5)CC2C)c1 (stereo not given)	·	·	?	-22%
CCCCOc1nc(N2CCOCC2)nc(C)c1[N+](=O)[O-]	-9	-3	-6%	-25%
CCC(=O)N1CCc2cc(S(=O)(=O)NC(C(=O)NCCc3ccccc3)C(C)C)ccc21 (stereo not given)	·	·	-20%	-1%
Cc1c(C(=O)NCc2ccccn2)sc2nc(-c3ccc(F)cc3)cn12	9	1	-19%	-15%
COc1ccc2nc(NC(=O)c3ccccc3O)sc2c1	63*	58*	-32%	-9%
SMILES	Shiga toxin inh	Cycloheximide cs	FMDV antiviral	Sm TGR block
Cc1cc(-c2csc(N)n2)c(C)n1Cc1ccco1	33	36*	19%	-29%
Cc1cccc(NC(=O)CSc2cccc3cccnc23)c1	31	14*	13%	1%
CC(C)N1C(=O)S/C(=C/c2ccccc2OCc2ccc(C(=O)O)cc2)C1=O	32*	20	-13%	-5%
COc1ccc(N/C=C\C(=O)c2ccc(Br)cc2)cc1OC	27	28*	43%	-5%
CC(C)(C)c1ccc(-c2nnc(-c3ccccc3NC(=O)c3ccc(F)cc3F)o2)cc1	·	·	16%	-2%
O=C(NC1CCS(=O)(=O)C1)Oc1ccccc1 (stereo not given)	-22	-6	-11%	3%
Clc1ccc(-c2nc3sccn3c2/C=N/OCc2ccc(Cl)c(Cl)c2)cc1	23	11	-1%	·
Cc1ccc(NC(=O)c2ccc(-n3cccn3)c([N+](=O)[O-])c2)cc1	22	21*	-4%	?
O=C(Nc1cnn(Cc2ccc(F)cc2)c1)c1cc(-c2ccco2)on1	13	12*	-3%	?
CN(C)c1cccc(NC(=O)c2ccco2)c1	26	18	32%	-2%
CC(/C=N/NC(=O)NC1CCCCC1)=C\c1ccccc1	46*	28*	39%	-1%
COc1ccc(-c2cn3nc(N4CCCC(C(=O)Nc5ccc(C)c(C)c5)C4)sc3n2)cc1 (stereo not given)	·	·	11%	0%
